Where “and” joins values, the source holds several entries; their conditions need not be identical. Equal entries are not always repeated. Screen size: about 16,000 compounds; about 5,700 (36%) were called active. About 24% were inconclusive and are not listed. This is one part of the list. Unmarked numbers belong to inactive results. The call rests on the fitted dose curve; in most records, active means well fitted curve in the direction sought with a large enough effect; inconclusive means small, poorly fitted or top-dose-only effect, or effect the other way; inactive means no such curve, though single readings can be large or run the other way. Peptide text beside a SMILES is read from it.
Molecular target: Cytochrome P450 1A2 (Homo sapiens) (UniProt P05177)
Test: Cytochrome panel assay with activity outcomes
Settings: recombinant CYP, pro-luciferin dealkylation, luminescence, p450-cyp1a2; series mostly up to 57.1 µM; activity, negative = inhibition: at the top concentration
On the % scale 0 is the no-effect control and ±100 the full control effect.

Sequence of Cytochrome P450 1A2 (Homo sapiens) (P05177 whole entry, looked up): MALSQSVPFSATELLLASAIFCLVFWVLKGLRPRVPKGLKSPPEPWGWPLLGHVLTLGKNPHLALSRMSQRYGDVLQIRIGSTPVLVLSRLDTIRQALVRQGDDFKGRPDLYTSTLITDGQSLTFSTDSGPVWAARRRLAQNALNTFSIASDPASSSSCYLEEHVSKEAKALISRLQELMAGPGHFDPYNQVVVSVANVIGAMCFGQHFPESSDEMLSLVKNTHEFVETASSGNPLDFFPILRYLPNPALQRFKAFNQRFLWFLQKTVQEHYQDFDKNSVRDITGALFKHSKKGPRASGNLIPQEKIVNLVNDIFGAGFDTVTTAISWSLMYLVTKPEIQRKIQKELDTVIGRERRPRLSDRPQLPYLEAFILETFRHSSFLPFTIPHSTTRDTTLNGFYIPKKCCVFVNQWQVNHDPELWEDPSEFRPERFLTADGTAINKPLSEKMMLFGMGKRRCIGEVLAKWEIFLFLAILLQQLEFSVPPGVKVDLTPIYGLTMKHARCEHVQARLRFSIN

SMILES | activity, negative = inhibition | AC50
CC(=O)N[C@@H](CC(=O)O)C(=O)N[C@@H](CCC(=O)O)C(=O)O (Ac-Asp-Glu-OH) | – | inactive
COc1ccc(N2CCN(C(=S)Nc3cc(C)cc(C)c3)CC2)cc1 | -5.23% | –
CCCCNC(=S)NNC(=O)CCn1nc(C)c(Br)c1C | – | 14100 nM (active)
CC1CCN(C(NC(=O)c2ccco2)C(=O)c2ccccc2)CC1 (stereo not given) | – | 14100 nM (active)
C=CCNc1oc(/C=C/c2ccccc2)nc1C#N | – | 3550 nM (active)
CC(C)CCNC(=S)NC1CCCC1 | – | 14100 nM (active)
CCNc1ncc2nc(C)c(=O)n(CCc3ccccc3)c2n1 | – | 1580 nM (active)
COC(=O)[C@]1(C)CCC(c2ccc(C)cc2)=C(CC(=O)O)C1 | -8.38% [at 2.29 µM] | –
Cn1c(=O)c2cn(-c3ccccc3)cc2n(C)c1=O | – | 1780 nM (active)
CSc1ccc(NC(=O)NCCN2CCc3ccccc3C2)cc1 | – | 14100 nM (active)
O=C(OC(C(=O)O)C(OC(=O)c1ccccc1)C(=O)NCc1ccccc1)c1ccccc1 (stereo not given) | 5% | –
COc1ccc(C(=O)Nc2cccc(OC(=O)c3ccc(C)c(C)c3)c2)cc1 | – | 14100 nM (active)
C(=C1/CCCC2=C1Nc1ncnn1C2c1ccccc1)/c1ccccc1 (stereo not given) | – | 10000 nM (active)
CCc1c(C)nc2ccc(Br)cc2c1Cl | – | 316 nM (active)
COc1ccc(OC)c2[nH]c(=O)c(CCNC(=O)c3ccc(S(=O)(=O)N4CCCC4)cc3)cc12 | -27.7% | –
Cc1cccn2c(=O)c(/C=N/O)c(N3CCCC3)nc12 | – | 891 nM (active)
Cc1cccc(CNc2cc(-c3ccccc3Cl)ncn2)c1 | – | 3160 nM (active)
Clc1ccccc1C(Nc1cnccn1)Nc1cnccn1 | -18% [at 2.29 µM] | –
CN(C)C(=O)CSC1c2ccccc2C(=O)N1c1ccccc1 (stereo not given) | – | 12600 nM (active)
CCc1c2c(nc3ccc(OC)cc13)COC2 | – | 794 nM (active)

SMILES | activity, negative = inhibition | AC50
c1ccc(CNc2nc(-c3ccc4c(c3)OCO4)nc3ccccc23)cc1 | – | 501 nM (active)
Cc1nnc(S(=O)(=O)c2ccc(N=Nc3c(N)nc(N)nc3N)cc2)s1 | -10.2% [at 2.29 µM] | –
Cc1ccc(C)c(NC(=O)NCc2ccc(Cl)cc2)c1 | – | 794 nM (active)
Cc1sc(NC(=O)c2ccco2)c(C(c2ccncc2)N2CCOCC2)c1C (stereo not given) | -16.7% | –
COC(=O)c1[nH]c2ccc(Br)cc2c1NC(=O)CN1CCN(C2CCCCC2)CC1 | – | 12600 nM (active)
O=C(NNC(=O)C1CCN(S(=O)(=O)c2ccc(Cl)cc2)CC1)c1ccc(Cl)cc1 | 10.9% | –
N=c1nc(N2CCCCC2)cc(N)n1O | -2.65% [at 25.6 µM] | –
CN(C)c1ncc2nc(CCc3ccccc3)c(=O)n(C3CC3)c2n1 | – | 3160 nM (active)
CCOc1cc(CNCCCN2CCOCC2)cc(Br)c1OCC(=O)Nc1cccc(C(F)(F)F)c1 | -15.4% | –
Cc1ccsc1-c1nc(-c2ccccc2)c(-c2ccccc2)[nH]1 | – | 1120 nM (active)
COc1ccccc1N1CCN(CCCCNC(=O)c2ccc(-c3ccc(C(C)=O)cc3)cc2)CC1 | – | 25100 nM (active)
COc1ccc(NC(=O)N2CC3(CCN(C(=O)c4cccn4C)CC3)C2)cc1 | -1.16% | –
O=C1Nc2cc(Cl)c(Cl)cc2N(O)N1c1ccc(Cl)c(Cl)c1 | -19.1% | –
Cc1cc(C)c(S(=O)(=O)N2CCN(c3ccc([N+](=O)[O-])c(NCc4ccco4)c3)CC2)c(C)c1 | -24.1% | –
O=C(NCc1ccccc1)C(c1cccs1)N(Cc1cccs1)C(=O)c1cnccn1 (stereo not given) | -3.61% | –
Cc1cnc(CNc2nc(-c3ccccc3C(F)(F)F)nc3ccccc23)cn1 | – | 12600 nM (active)
CCOC(=O)C(=CNCC(=O)O)C(=O)OCC | 12.3% | –
COc1ccccc1OCCn1cc(C(=O)c2ccco2)c2ccccc21 | – | 2510 nM (active)
CCn1c2ccccc2c2nnc(NCCCO)nc21 | – | 1580 nM (active)
CCCCOc1ccc(CNn2c(C)nc3ccccc3c2=O)cc1 | – | 15800 nM (active)

SMILES | activity, negative = inhibition | AC50
CC(C)=C1C(=O)C(c2ccccc2)=C2CN3C(=O)N(CCc4ccccc4)C(=O)[C@]3(Cc3ccccc3)[C@H]21 | -14.9% | –
C=CC[C@@H]1C=C[C@H](O/N=C2\c3cc(OC)ccc3O[C@H](c3cccc(OC)c3)[C@H]2O)[C@H](CO)O1 | -7.04% [at 11.4 µM] | –
CC(C)(C)c1ccc(OC(=O)Cn2c(C(F)(F)F)nc3ccccc32)cc1 | – | inactive
CC(C)c1cc(C(F)(F)F)nc(NNc2nc(C(C)C)cc(C(F)(F)F)n2)n1 | -41.5% [at 11.4 µM] | –
NS(=O)(=O)c1cc2c(cc1Cl)=NC(CCC(=O)O)=NS=2(=O)O | 4.98% [at 11.4 µM] | –
Cc1noc(COc2ccc(OCc3nc(C)no3)cc2)n1 | 0.769% | –
CCN(CC)S(=O)(=O)c1ccc2c(c1)nc(SCC(=O)N1CCOCC1)n2-c1ccccc1OC | 13% | –
O=C(O)c1c[nH]c2cc(OCc3ccccc3)ccc2c1=O | -19.1% [at 11.4 µM] | –
O=S(=O)(c1ccc(Br)cc1)N1CCN(S(=O)(=O)c2ccc(Br)cc2)CC1 | -11.2% [at 11.4 µM] | –
Cc1ccccc1S(=O)(=O)O[C@@H]1NS(=O)(=O)c2ccccc21 | 13.5% [at 2.29 µM] | –
Cc1ccc(Cl)cc1-n1c(=O)cc(N2CC(C)OC(C)C2)[nH]c1=O (stereo not given) | -1.42% | –
COc1ccc(OCc2nnc(SCC(=O)O)n2N)cc1 | -20.8% | –
Oc1ccc(-c2nc(-c3ccc(F)cc3)c(-c3ccncc3)[nH]2)cc1 | – | 15800 nM (active)
OCCN1CCN(C(=S)c2ccc(Br)cc2)CC1 | -6.49% | –
C1CCc2c(nc3nnnn3c2NC2CCCC2)C1 | – | 11200 nM (active)
COc1ccccc1CN1CCCC2(CCNCC2)C1 | – | inactive
CCOC(=O)CN(C(=O)CCC(=O)Nc1cc(C)on1)C(C(=O)NC1CCCC1)c1cccnc1 (stereo not given) | -2.53% | –
Cc1cnc(CNc2ncnc3ccc(-c4ccc(N(C)C)cc4)cc23)cn1 | – | 1000 nM (active)
COC(=O)[C@@H]1CC[C@H](C)[C@@H](c2ccc(C)cc2)N1C(=O)c1ccc(/C=N\O[C@@H](C)c2cn([C@H](CO)Cc3ccccc3)nn2)cc1 | -8.03% [at 11.4 µM] and -18.7% [at 11.4 µM] | –
Cc1cccc(C(=O)NN(C)c2nc(-c3ccccc3)nnc2C(F)(F)F)c1 | 21.4% | –

From PubChem BioAssay AID1851 (National Center for Advancing Translational Sciences (NCATS), 2009)
